DT40 TDP1 CPT = qHTS for Inhibitors of human tyrosyl-DNA phosphodiesterase 1 (TDP1): qHTS in cells in presence of CPT; AID 686979, 2013; 420,000 tested, 12% active; chicken DT40 Tdp1-/-;hTDP1 cells + 20 nM CPT, ATP luminescence, 48 h; Potency, µM (titrated, usually from 46.2 µM), without a hit: at the highest dose activity change, negative = growth inhibition, actives largely listed as inhibitors; further: nearly all actives have a fitted effect of over 55% in size
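Chicken DT40 Tdp1-/- cells complemented with human TDP1, 400 cells/well, exposed to compounds plus 20 nM camptothecin for at least 48 h at 37 C; viability read as ATP content by CellTiter-Glo luminescence.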
DT40 TDP1 no CPT = qHTS for Inhibitors of human tyrosyl-DNA phosphodiesterase 1 (TDP1): qHTS in cells in absence of CPT; DT40 Tdp1-/- hTDP1 cells, no CPT, ATP luminescence, 48 h; Potency, µM (highest dose often 46.2 µM), inactives show at the top dose activity change, negative = growth inhibition, actives largely listed as inhibitors; 420,000 tested, 15% active; further: nearly all actives have a fitted effect of over 55% in size
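A cellular qHTS used chicken DT40 cells lacking endogenous Tdp1 but carrying stably transfected human TDP1. Compounds were applied without camptothecin, and cell growth kinetics were judged by ATP-dependent luminescence after ≥48 hr.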
HT1080 IDH1KD tx = qHTS for induction of synthetic lethality in tumor cells producing 2HG: qHTS for the HT-1080-IDH1KD cell line. 360,000 tested, 2% active. HT-1080 IDH1 knockdown viability, ATP luminescence, 48 h. Potency, µM (doses to about 46.1 µM), for inactives: at the highest dose activity, negative = toxicity, hits mostly cytotoxic;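 further: 0% = DMSO wells and -100% = cell-free medium wells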
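Using the IDH1-knockdown HT-1080 line run in the same batch and compound series as the NT line, viability after 48 h at 37 °C was determined by CellTiter-Glo luminescence and expressed as % activity.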
HT1080NT lethal = qHTS for induction of synthetic lethality in tumor cells producing 2HG: qHTS for the HT-1080-NT fibrosarcoma cell line; HT-1080-NT fibrosarcoma viability, CellTiter-Glo ATP luminescence, 48 h; Potency, µM (top dose mostly 46.1 µM), for the others: top-dose activity, negative = less viability, usual class: cytotoxic; 360,000 tested, 1.6% active; AID 686970, 2013;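 further: NT is the 2HG producing partner of a matched IDH1 knockdown line; 0% = DMSO-treated cells and -100% = media-only wells without cells; nearly all actives have a fitted effect of over 55% in size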
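A 48-hour cytotoxicity screen used HT-1080-NT cells plated 2 hours before compound delivery. ATP-based CellTiter-Glo luminescence measured viability, normalized to DMSO and no-cell controls.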
KB-3-1 tox = qHTS assay for MDR1-selective chemotherapeutics: Primary screen using the parental adenocarcinoma cell KB-3-1; KB-3-1 viability, CellTiter-Glo ATP luminescence, 72 h; Potency, µM (doses to about 46.1 µM), usual class: cytotoxic; 400,000 tested, 1.4% active; AID 1347075, 2019; further: nearly all actives have a fitted effect of over 60% in size
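KB-3-1 parental drug-naive adenocarcinoma cells in DMEM/10% FBS, incubated 72 h at 37 C with pin-transferred compounds across a concentration series. Viability by CellTiter-Glo luminescence; concentration-response curves fitted after normalization.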
KB-V1 MDR tox = qHTS assay for MDR1-selective chemotherapeutics: Primary screen using the drug-selected MDR subline cells KB-V1; KB-V1 MDR cells viability, CellTiter-Glo, 72 h; Potency, µM (highest dose often 46.1 µM), hits mostly cytotoxic; 400,000 tested, 3.4% active; further: nearly all actives have a fitted effect of over 60% in size
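qHTS viability screen in drug-selected KB-V1 MDR cells: 72 h compound treatment at 37 degrees C, ATP luminescence end point.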
An asterisk follows results filed as active; i = inactive; ? = inconclusive; / = no result given; ! = repeats disagree. Compounds with a hit are over-represented: about 19% of the library has one in this group of screens. The call rests on the fitted dose curve; in most records, active means well fitted curve in the direction sought with a large enough effect; inconclusive means small, poorly fitted or top-dose-only effect, or another doubt; inactive means no such curve, though single readings can be large; an effect the other way counts as inactive or inconclusive. Unless noted, on the % scale 0 is the no-effect control and ±100 the full control effect; potency means the concentration at half of the fitted maximal effect.

SMILES	DT40 TDP1 CPT	DT40 TDP1 no CPT	HT1080 IDH1KD tx	HT1080NT lethal	KB-3-1 tox	KB-V1 MDR tox
CC1OC(CCc2cccc(Cl)c2)Cc2[nH]c(=S)[nH]c(=O)c21 (centres undefined)	?	26µM*	-5%	-14%	i	?
Cc1ccccc1Nc1nc(N)nc(COC(=O)c2ccccc2)n1	-9%	-17%	0%	2%	i	i
COC(=O)c1cn(C(=O)c2ccccc2Cl)c2ccccc12	?	?	?	-21%	?	i
C#CCNC(=O)C[C@@H]1C[C@@]2(C(=O)OC)CCCCC=C2N(CCc2ccc(OC)c(OC)c2)C1=O	?	?	23%	19%	i	?
CCOC(=O)Nc1ccc2c(c1)C(=NNC(N)=S)c1ccccc1-2	6.5µM*	3.3µM*	?	?	?	23µM*
CN(C)c1ccc(C2Nc3cccc4cccc(c34)N2)cc1	?	23µM*	1%	-4%	?	i
Cc1cc(O)c(C(C[N+](=O)[O-])c2ccc(Cl)cc2Cl)c(=O)o1 (centres undefined)	18µM*	16µM*	?	?	i	i
COc1ccc(-c2oc3cccnc3c2C#CC2(O)CCCCC2)cc1	?	23µM*	?	?	i	i
S=C(c1ccc(N2CCCC2)c(Br)c1)N1CCCCC1	21µM*	23µM*	2%	-9%	i	?
Cc1ccc(-c2nc3sc(CCNC(=O)c4ccco4)c(C)n3n2)cc1	?	18µM*	/	/	i	i
CCOC(=O)c1nn(-c2ccc(C)c(C)c2)c(=O)c2c(N)scc12	21µM*	?	-17%	-15%	i	i
CCNc1nc(NC(C)C)nc(-c2ccncc2)n1	-21%	-8%	11%	?	i	i
Cn1ccc2c(-c3ccc(C(=O)O)cc3)cc3c(c21)C1CCC3O1 (centres undefined)	-4%	-14%	18%	12%	i	i
CCN(C(=O)C(C)OC(=O)CCCNC(=O)c1ccc(Cl)cc1)c1ccccc1 (centres undefined)	?	21µM*	1%	0%	i	?
O=C1C[C@@H]2c3c(cccc3CN1Cc1ccccc1F)C[C@@H](O)[C@H]2O	-1%	-3%	9%	13%	i	i
O=C(Nc1cccc(F)c1)C1CCN(C(=O)c2ccc(Br)cc2)CC1	?	?	-10%	6%	i	?
CC(C)N(Cc1c(O)ccc2c(=O)c(-c3ccc(Cl)cc3)coc12)C(C)C	2.1µM*	8.2µM*	?	?	i	i
Cc1ccc(OC(=O)c2cc(-c3ccc4c(c3)OCCO4)on2)c(C)c1	-3%	-4%	/	/	/	/
CN1CCc2c(c3cnc4cc(Cl)ccc4c3n2C)C1	?	?	/	/	i	i
Cn1c(CN2CCCC2)nc2cc(NC(=O)c3cccs3)ccc21	-25%	?	18%	7%	i	i
O=C(NC1(Cc2ccccc2)CCN(Cc2ccc(-c3ccccc3)cc2)C1=O)c1ccccc1 (centres undefined)	21µM*	23µM*	?	?	?	?
O=C1CCN(S(=O)(=O)c2cc(C(F)(F)F)ccc2Cl)CC1	-10%	7%	5%	8%	i	i
CC(NC(=O)c1sc2cc([N+](=O)[O-])ccc2c1Cl)C(C)(C)C (centres undefined)	5.2µM*	4.1µM*	-1%	3%	i	i
CCOC(=O)C1(C)CCCN1C(=O)c1cccc2ccccc12 (centres undefined)	12µM*	18µM*	8%	8%	i	i
Cc1ccc(OCC(=O)Nc2nc(C)c(Cl)cc2Cl)c([N+](=O)[O-])n1	-12%	7%	14%	0%	i	i
SMILES	DT40 TDP1 CPT	DT40 TDP1 no CPT	HT1080 IDH1KD tx	HT1080NT lethal	KB-3-1 tox	KB-V1 MDR tox
C=CCNc1nc(C(=O)OCC(=O)NCc2cccc(Cl)c2)cs1	0%	5%	3%	6%	i	i
CC(=NNC(=O)c1ccccc1N)c1ccccc1O	5.2µM*	5.8µM*	?	?	i	i
CCC(=O)N1CCN(c2ccc(Cl)cc2NC(=O)c2ccc3c(c2)OCCO3)CC1	16µM*	?	-10%	-1%	i	5.2µM*
COc1ccc(C(O)c2ncc(-c3ccccc3C)[nH]2)cc1F (centres undefined)	?	?	-9%	-7%	i	i
CCCC(=O)N1CCc2cc(OC)c(OC)cc2C1COc1ccc2c(C)cc(=O)oc2c1 (centres undefined)	?	13µM*	/	/	i	i
N#CCCN(C(=O)COC(=O)c1cc(S(=O)(=O)N2CCOCC2)ccc1Cl)c1ccc(F)cc1	10%	-19%	9%	1%	i	i
CSCC[C@H](NC(=O)OC(C)(C)C)C(=O)N/N=C/c1ccc2nccnc2c1	?	12µM*	-16%	-21%	i	i
COc1ccc2oc(C(=O)N3CCN(S(=O)(=O)c4cccc([N+](=O)[O-])c4)CC3)c(C)c2c1	16µM*	15µM*	-1%	-6%	i	i
COc1ccc([C@H]2C[C@H](n3cc(COC(=O)c4ccccc4)nn3)[C@@H](O)CN2Cc2cccs2)cc1	?	18µM*	6%	-7%	i	i
CCOC(=O)N1CCN(C(=O)CN2C(=O)/C(=C\c3cccc(OC)c3)SC2=S)CC1	7.9µM*	8.9µM*	/	/	i	i
